Source: PubChem (several laboratories)
Rv3671c inh: Rv3671c serine protease inhibitors, primary screen, biochemical, fluorescence polarization, M. tuberculosis H37Rv; P9WHR9; inhibition, % at 5.96 µM; 320,000 tested, 0.048% active; in the data active = inhibition above about 38%;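 note: extracellular domain of Rv3671c used as enzyme; 0% = enzyme with DMSO and 100% = no enzyme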
GDH-TPI counter: GDH-TPI coupling enzyme inhibitors, primary screen, artefact control for M. tuberculosis FBA inhibitor project, biochemical, absorbance, full deck; GDH-TPI coupled enzyme counterscreen, NADH absorbance; 360,000 tested, 1.2% active; AID 588335, 2011; inhibition, % at 4.8 µM; in the data active = inhibition above about 30%;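 note: 0% = DMSO wells and 100% = wells lacking the enzyme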
FBA Mtb inh: Mtb FBA enzyme inhibitors, primary screen, biochemical, fluorescence, strain H37Rv | 360,000 tested, 2.3% active | AID 588726, 2011 | inhibition, % at 1 µM | purified M. tuberculosis FBA, fluorescence read-out | Fructose-bisphosphate aldolase (Mycobacterium tuberculosis (strain ATCC 25618 / H37Rv)), …; in the data active = inhibition above about 27%;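 note: 0% = vehicle and 100% = reference inhibitor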
Mtb UGM inh: M. tuberculosis UGM enzyme inhibitors, primary screen, biochemical, fluorescence polarization, single point; inhibition, % at 10 µM; 320,000 tested, 0.06% active; UDP-galactopyranose mutase (Mycobacterium tuberculosis (strain ATCC 25618 / H37Rv)), …; purified UGM, fluorescence polarization probe displacement; AID 504406, 2011; in the data active = inhibition above about 10%, passing the limit was not always enough
Target sequence (P9WIQ1 whole entry, looked up): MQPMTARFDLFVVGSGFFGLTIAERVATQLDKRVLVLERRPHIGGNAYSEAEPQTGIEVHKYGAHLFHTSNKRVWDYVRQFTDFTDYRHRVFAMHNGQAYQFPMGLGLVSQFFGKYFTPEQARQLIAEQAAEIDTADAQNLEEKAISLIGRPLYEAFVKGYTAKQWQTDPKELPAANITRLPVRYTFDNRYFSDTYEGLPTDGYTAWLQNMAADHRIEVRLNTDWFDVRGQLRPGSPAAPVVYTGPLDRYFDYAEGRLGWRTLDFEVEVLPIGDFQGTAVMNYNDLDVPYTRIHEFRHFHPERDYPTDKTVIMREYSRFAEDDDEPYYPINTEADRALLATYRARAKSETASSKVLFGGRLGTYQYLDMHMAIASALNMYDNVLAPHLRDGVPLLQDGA
* hit, by the source's call; . = not tested or not shown; + = active, no number. Compounds with a hit are over-represented: about 3.5% of the library has one in this group of screens.

SMILES	Rv3671c inh	GDH-TPI counter	FBA Mtb inh	Mtb UGM inh
O=C(/C=C/N1CCOCC1)c1ccc(-c2ccccc2)cc1	-16.7	38.0*	-4.8	0.6
CC(=O)NC(c1ccco1)c1cc(Cl)c2ccc(Cl)nc2c1O (centres undefined)	-12.6	3.5	-1.3	3.4
Cc1ccc(C2=CC(c3ccccc3)n3ncnc3N2)c(C)c1 (centres undefined)	8.7	4.3	-0.1	3.9
Nc1cc(C(=O)O)c(Oc2ccc(Cl)cc2Cl)cc1C(=O)O	-9.2	-0.8	+	4.1
COc1cc2cc(C(=O)N3CC(COS(C)(=O)=O)c4ccc(O)cc43)[nH]c2c(OC)c1OC (centres undefined)	.	38.8*	-0.7	.
CCOC(=O)C1=C(CSc2nc(CC)c(C)cc2C#N)OC(N)=C(C#N)C1c1ccccc1 (centres undefined)	-3.0	13.6	5.3	2.7
CCOc1ccccc1CNC(=O)C1CCCN(c2nnc(C)c3c(C)n(-c4ccccc4)nc23)C1 (centres undefined)	3.6	0.4	23.0	-0.4
COc1cc(NC(=O)c2cccs2)ccc1NC(=O)c1ccco1	-9.9	35.1*	1.6	4.6
O=C(O)C1C(c2ccccc2)c2ccccc2C(O)C1CO (centres undefined)	.	10.2	1.4	.
COc1ccc(Cc2nnc3n2N=C(c2cc4ccccc4o2)CS3)cc1OC	-5.5	40.9*	-1.9	0.7
C/C(=N\NC(=O)c1ccccc1)c1c(O)n(C2CCCCC2)c(=O)[nH]c1=O	17.4	37.9*	-0.8	-2.1
C/C(=N\NC(=O)c1ccc(NS(=O)(=O)c2cccs2)cc1)c1ccccc1	-12.8	15.5	2.3	2.7
Cc1nn(CC(=O)NCCc2cccs2)c(=O)c2cc3ccccc3n12	-5.2	5.9	4.9	-2.5
CC(=O)N1CCOc2ccc(S(=O)(=O)NC[C@H]3O[C@@H](n4ccc(=O)[nH]c4=O)[C@H](O)[C@@H]3O)cc21	.	4.2	-1.2	.
O=c1c2ccccc2nc(-c2ccccc2)n1Cc1ccc(Cl)cc1	-4.8	11.4	-3.8	-0.4
CC(=O)NCCn1c(SCC(=O)NCCc2ccc(S(N)(=O)=O)cc2)nc2ccccc2c1=O	-0.7	-5.3	-1.2	0.7
Cn1c(=O)c2c(nc(N/N=C/c3ccncc3)n2Cc2ccccc2)n(C)c1=O	4.0	58.6*	-0.6	-3.6
COc1ccc(/C=C/C(=O)NC(=S)NNC(=O)c2ccco2)cc1	-6.3	41.2*	12.1	0.9
CN(C)CCNC(=O)c1cccc(-c2cccc3nccn23)c1	.	4.4	12.7	.
COc1ccc(S(=O)(=O)N2CCOCC2)cc1NC(=O)CSc1nnc(N)s1	-1.3	3.9	-3.7	1.3
CCN(CC)c1ccc(-c2nnc(SCC(=O)N(CCOC)c3c(N)n(CC(C)C)c(=O)[nH]c3=O)o2)cc1	-3.4	47.2*	-1.8	.
COc1ccc(C(=O)N/C(=C\c2ccc([N+](=O)[O-])cc2)C(=O)NC(CCSC)C(=O)O)cc1 (centres undefined)	-8.9	33.5*	0.5	3.0
Cc1ccc(C(C)C)cc1OCC(=O)Nc1ccc(N2CCCCC2)cc1	5.7	7.0	1.2	1.7
Cn1nc(C(=O)N2CCN(C(c3ccccc3)c3ccccc3)CC2)c2ccccc2c1=O	1.5	-0.7	1.6	-0.5
N#Cc1c(C(F)(F)F)cc(-c2cccs2)nc1SCC(=O)O	-0.9	36.7*	2.4	1.7
SMILES	Rv3671c inh	GDH-TPI counter	FBA Mtb inh	Mtb UGM inh
COc1ccc2c(CN(Cc3ccccc3)Cc3ccccc3)cc(=O)oc2c1	.	.	6.9	.
CCOC(=O)c1cn2nc(Oc3ccc(NC(C)=O)cc3)ccc2n1	0.6	-7.9	-4.7	-1.6
Cc1ccc(S(=O)(=O)c2nnn3c2nc(NCCCN2CCCC2=O)c2ccccc23)cc1C	-7.2	3.5	31.0*	0.1
Cc1c(OCC(=O)NC(Cc2ccc(Cl)cc2)C(=O)O)ccc2c1oc(=O)c1ccccc12 (centres undefined)	-0.3	15.7	17.0	2.3
Cc1ccc(NC(=O)CN2C(=O)N/C(=C\c3ccco3)C2=O)cc1	2.2	34.1*	-1.8	3.6
COc1ccc(CCn2c(=N)c(C(=O)NCCN3CCOCC3)cc3c(=O)n4cccc(C)c4nc32)cc1OC	-1.7	8.4	1.7	-2.8
Cc1nn(CCC(N)=O)c2nc(-c3cccs3)cc(C(F)(F)F)c12	-1.0	31.0*	153.1*	-0.6
Cc1ccccc1NC(=O)CN1C(=O)N/C(=C\c2ccccc2OCc2ccc(C(=O)O)cc2)C1=O	-54.0	18.6	1.8	-0.8
CCc1cccc(CC)c1NC(=O)CN1CCc2cc(OC)c(OC)cc2C1	-5.0	-3.0	2.4	3.0
CC(C)CN(c1ccccc1)S(=O)(=O)c1nnc(NC(=O)c2ccco2)s1	-1.1	34.8*	5.5	-0.3
CN=C1SC(CC(=O)Nc2ccccc2F)C(=O)N1/N=C/c1ccc(O)c(OC)c1 (centres undefined)	-8.9	51.6*	2.9	-1.4
CC[C@@]1(O)C(=O)OCc2c1cc1n(c2=O)Cc2cc3c(N)cccc3nc2-1	-0.5	33.5*	5.2	1.5
Cc1ccc(NC(=O)/C(=C\C=C\c2ccccc2)NC(=O)c2ccccc2)cc1	-16.3	51.2*	0.3	-0.8
COc1ccc(OC)c(-c2nnc3n2N=C(c2ccc(OC)c(OC4CCCC4)c2)CS3)c1	11.6	31.9*	5.4	3.9
Cn1c(=O)c2c(nc(-c3ccc(N(CCCl)CCCl)cc3)n2C)n(C)c1=O	.	39.5*	+	.
Cc1nc(N2CCOCC2)c2c(C)c(C(=O)Nc3ccccc3Cl)sc2n1	16.7	30.9*	-2.6	-2.8
COc1ccc(CCNC(=O)c2cc3c(=O)n4ccccc4nc3n(CC3CCCO3)c2=N)cc1 (centres undefined)	.	15.7	15.2	.
CCC1(C)Cc2ccccc2-c2nc3n(c(=O)c21)CCS3 (centres undefined)	5.1	-3.4	-2.1	2.0
Cc1ccc(C(=O)/C=C2/NC(=O)CS2)cc1	-4.1	31.1*	-1.9	-0.1
COc1ccc2cc(C(=O)C3CCCN(C(=O)c4cc(=O)n(C)c(=O)n4C)C3)ccc2c1 (centres undefined)	-1.3	11.8	125.5*	2.4
CC1CCCC(NC(=O)COC(=O)c2cc3ccccc3oc2=O)C1C (centres undefined)	6.2	1.8	3.6	2.4
Nc1nnnn1/N=C/c1cc(Cl)ccc1O	3.7	0.3	2.1	-3.8
CC(CC(=O)OCC(=O)Nc1ccc2[nH]c(=O)[nH]c2c1)c1ccccc1 (centres undefined)	-9.8	4.0	-0.5	-0.9
O=S(=O)(Nc1ccc(-c2nc3cccnc3s2)cc1)c1cccs1	-4.6	15.3	+	0.0
CSc1ccc(/C=N/n2nnnc2N)cc1	-0.8	43.2*	17.7	-1.4
COc1ccc(-c2cc(=Nc3c(C)n(C)n(-c4ccccc4)c3=O)c3ccccc3o2)cc1	-1.3	17.3	+	0.7
O=C(O)c1cc(-c2cc(C(=O)O)c3ccccc3n2)nc2ccccc12	-3.8	.	.	2.8
Cc1ccc(C)c(OCCC(=O)OCC(=O)Nc2cc(S(=O)(=O)N3CCCCC3)ccc2C)c1	-14.4	-7.0	-0.9	-1.2
Cc1ccc(N(CC(=O)NCC2CCCO2)C(=O)CCC(=O)Nc2nccs2)cc1 (centres undefined)	1.8	0.4	-1.3	1.4
